The structures appear in SMILES notation. The whole screen tested about 360,000 compounds, of which about 3,800 (1.1%) were called active. Many of the other results were omitted from the sample, so actives are more common in it than they were. Unmarked numbers belong to inactive results.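 Rule for the calls: active = compounds causing at least 50% loss of cell viability in the single-dose screen, relative to plate controls; inactive = the rest.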

The test can be described thus: viability loss with TRAIL in NB7+C8 cells, primary screen, TRAIL sensitizer project, cell-based, ATPlite luminescence (AID 624354). The settings on record: at 10 µM, hits give high values.
As for `O=CNc1cc(-c2ccc(C(=O)N3CCOCC3)cc2)cn2c(-c3ccc(F)cc3)cnc12`, the inhibition (viability loss, TRAIL sensitization) is 19.1%.
In the case of `CC(=O)c1sc(NC(=O)c2ccc(C)cc2)nc1C`, the inhibition (viability loss, TRAIL sensitization) was 68.3% (active).
As for `COc1ccc(C(C)NC(=S)NC2CCCCC2)cc1OC` (stereo unspecified), the figure is -10.3%.
In the case of `COC(=O)c1ccc(NCc2cc(O)ccc2O)cc1`, the inhibition (viability loss, TRAIL sensitization) is 55.3% (active).
`CC(=O)c1ccc(S(=O)(=O)NC2CC(=O)N(c3ccc4c(c3)OCCO4)C2)cc1` (stereo unspecified): the inhibition (viability loss, TRAIL sensitization) was 2.78%.
`COc1ccc(C(=O)Nc2ccc(-n3nncc3C(C)(C)C)cc2)cc1`: the inhibition (viability loss, TRAIL sensitization) was -20.3%.
As for `CCCc1cc(=O)[nH]c(SCC(=O)c2c(N)n(CC(C)C)c(=O)n(C)c2=O)n1`, the figure is 84.5% (active); as for `Cc1ccccc1C(=O)NNC(=O)CN1C(=O)c2ccccc2C1=O`, -2.34%; as for `COc1ccc(CN2C(=O)CN=C2Nc2ccc(C)cc2C)cc1`, -15.6%.
Take `N/C(=N\OC(=O)c1ccc([N+](=O)[O-])cc1)c1ccccn1`: the inhibition (viability loss, TRAIL sensitization) was 24.5%.
In the case of `Cc1cccc(/C(N)=N/OC(=O)c2ccccc2Cl)c1` it was 60.5% (active); in that of `CC(=O)NNc1cc(=O)c2c(=O)n(C)c(=O)n(C)c2[nH]1`, 7.17%; in that of `Cc1ccc(CN2CCN(Cc3cccc(C)n3)CC2CCO)cc1` (stereo unspecified), 0.251%.
Turning to `CCC(C(=O)Nc1c(C)cccc1C)n1c(-c2cc(C)cs2)nc2ccccc21` (stereo unspecified), the inhibition (viability loss, TRAIL sensitization) is 9.25%.
In the case of `Nc1cc(C(F)(F)F)ccc1N1CCOCC1` it was -31.5%.
As for `COc1cccc(/C=C/c2ccc3ccccc3n2)c1OC(C)=O`, the figure is 65.1% (active); as for `COc1ccc(C(=O)NCC[N+](C)(C)C)cc1`, -3.08%; as for `CCC(CC)c1nnc(NS(=O)(=O)Cc2ccccc2)s1`, -5.15%.
`Cn1c(NC(=O)c2ccccc2)nc2ccccc21`: the inhibition (viability loss, TRAIL sensitization) was 49.5% (active).
As for `CCN(C(=O)COc1cccnc1[N+](=O)[O-])C1CCS(=O)(=O)C1` (stereo unspecified), the figure is -20.2%; as for `COc1cccc(C(NC(C)=O)c2nc(-c3ccccc3OC)cs2)c1` (stereo unspecified), 2.76%.
As for `C[C@@H]1CC2=C(C(=O)OC(C)(C)O2)[C@@H](C2CC2)O1`, the figure is -8.67%; as for `CC1CCN(C(=O)C2CCN(S(=O)(=O)N3CCC4(CC3)OCCO4)CC2)CC1`, -3.06%.
In the case of `COc1ccc2c(c1)cc1n2CCN=C1NN` it was 6.58%; in that of `CC(=C/c1ccccc1)/C=N/NC(=O)c1cc(C)oc1C`, 54.5% (active); in that of `C=CCc1c(C)nc2cc(-c3ccccc3)[nH]n2c1=O`, 30.8%.
As for `CCCCOC(=O)CNc1nnc(SCC(=O)OCC)[nH]c1=O`, the inhibition (viability loss, TRAIL sensitization) was 6.83%.
As for `CCOc1ccccc1-n1c(SCC(=O)N2CCCC2)nnc1-c1ccoc1C`, the figure is 2.53%; as for `N=c1c2c3c(sc2nc2n1CCCCC2)CCCC3`, 0.553%; as for `CCc1ccc(CNC(=O)C2CC(=O)N(CCc3ccc(C)cc3)C2)cc1` (stereo unspecified), 8.62%.
Consider `COc1ccc(/C=C/CN2CCN(Cc3ccc(C)cc3)C(CCO)C2)cc1` (stereo unspecified), for which the inhibition (viability loss, TRAIL sensitization) was -0.778%.
In the case of `O=C(Nc1nc2ccccc2s1)c1ccc2c(c1)OCO2` it was 74.6% (active); in that of `CCOc1cc(/C=N/NC(=O)c2c(C)nc3ccc(Cl)cn23)ccc1O`, -7.66%.
As for `Cc1noc(C)c1CSCC(=O)Nc1nc2ccc(Oc3ccccc3)cc2s1`, the figure is -12.9%; as for `COc1ccc(C(=O)CCC(=O)Nc2cccnc2)c(OC)c1`, 7.09%; as for `CC(OC(=O)CNC(=O)c1ccco1)C(=O)Nc1ccc(Cl)cn1` (stereo unspecified), 8.79%.
As for `Cc1ccc2nc(-c3ccc(Br)cc3)cn2c1`, the figure is 67.2% (active); as for `CC(C)C[C@@H](COc1ccccc1)N1CCN(CC(C)C)CCC1=O`, -6.68%.
Turning to `COc1ccc(/C=C/c2noc(-c3ccccc3OC(C)=O)n2)cc1`, the inhibition (viability loss, TRAIL sensitization) was 12.1%.
As for `Cc1cccc(-n2ncc(Cl)c(Cl)c2=O)c1`, the figure is 95.2% (active); as for `Cn1c(=O)[nH]c(=O)c2c1[nH]c(=S)n2Cc1ccccc1`, 7.43%; as for `Cc1cccc(C)c1NC(=O)C(c1cccc2ccccc12)n1c(=O)c(-c2ccco2)nc2ccccc21` (stereo unspecified), -6.27%.
On to `CCOC(=O)C1CCCN(C(=O)c2ccc(N(C)C)cc2)CC1` (stereo unspecified), for which the inhibition (viability loss, TRAIL sensitization) is -15.3%.
Take `CCOC(=O)c1c(C)[nH]c2c1-c1ccccc1C(=O)C2=O`: the inhibition (viability loss, TRAIL sensitization) was 94% (active).
In the case of `N#Cc1ccc(OCc2nnc(-c3ccc([N+](=O)[O-])cc3)o2)cc1` it was -1.32%.
In the case of `CCOC(=O)C(=Cc1ccccc1)C(=O)c1ccccc1` it was 18.2%; in that of `O=C(c1ccc(F)cc1)N1CCC(n2nnc3ccccc32)CC1`, -1.41%; in that of `O=C1/C(=C\c2ccc([N+](=O)[O-])cc2)CS(=O)(=O)C/C1=C/c1ccc([N+](=O)[O-])cc1`, 91.8% (active).
For the compound `CN(C)S(=O)(=O)c1ccc(N2CCCC2=O)c([N+](=O)[O-])c1`, the inhibition (viability loss, TRAIL sensitization) was 4.63%.
`COc1ccc(-c2ccnc(SCC(=O)N3CCOCC3)n2)cc1`: the inhibition (viability loss, TRAIL sensitization) is 28%.
Regarding `COc1ccc(NC(=O)c2cc(=O)[nH]c3ccccc23)cc1S(=O)(=O)N1CCOCC1`, the inhibition (viability loss, TRAIL sensitization) was -0.328%.
As for `Cn1nc(-c2ccccc2)c(CSc2cccc(Cl)c2)c1Cl`, the figure is 6.33%; as for `CC(O)c1nc2c(c(=O)n(C)c(=O)n2C)n1C` (stereo unspecified), -4.64%.
In the case of `CC(C)COc1ccc(C(=O)NNC(=O)CCC(=O)c2cccs2)cc1` it was -0.727%; in that of `O=[N+]([O-])c1ccc(N=NNc2ccc([N+](=O)[O-])cc2)cc1`, 13.8%.
In the case of `CC(=O)Nc1ccc(SCC(=O)NC(=O)c2ccc(Cl)cc2)cc1` it was -7.06%; in that of `O=C(NCCc1ccccc1Cl)C1CCC(=O)N(CCCc2ccccc2)C1` (stereo unspecified), 6.8%; in that of `Cc1cc(C)cc(OCC(=O)Nc2ccc(N3CCOCC3)cc2N2CCOCC2)c1`, 6.27%.
`O=c1c2c(nc3cc(-c4cccc(Cl)c4)[nH]n13)CCCC2`: the inhibition (viability loss, TRAIL sensitization) was 63.1% (active).
As to `O=C(N/N=C/C=C/c1ccco1)c1cccs1`, the inhibition (viability loss, TRAIL sensitization) was -0.972%.
In the case of `CC(C)CCC(C)NC(=O)c1ccc2nccnc2c1` (stereo unspecified) it was 13.2%.
Regarding `CCOC(=O)c1c(NC(=O)CCl)sc(C(=O)N(CC)CC)c1C`, the inhibition (viability loss, TRAIL sensitization) is 92.5% (active).
In the case of `CCOc1ccc(NC(=O)CCCCCN2C(=O)[C@@H]3Cc4ccccc4CN3C2=O)cc1` it was 9.4%; in that of `COc1ccc(C(C(=O)NC2CCCCC2)N(C(=O)CCl)c2ccccc2Cl)cc1` (stereo unspecified), 94.5% (active).
With `O=C(/C=C/c1ccc(Cl)cc1)NCCCn1ccnc1`, the inhibition (viability loss, TRAIL sensitization) is -4.39%.
As for `COc1ccc(NC(=O)C2(C)Cc3c(-c4cccc(NC(C)=O)c4)ccnc3O2)cc1OC` (stereo unspecified), the figure is 4.61%.
With `Cc1cc(C)nc(NC(=O)/C=C/c2ccc(Cl)cc2)n1`, the inhibition (viability loss, TRAIL sensitization) is 2.95%.
In the case of `CCOc1ccc(C(CCc2ccccc2)NC(=O)c2ccc(OC)c(OC)c2)cc1OCC` (stereo unspecified) it was 30.5%.
In the case of `COc1ccc(N(C(=O)c2ccc(C)cc2)S(=O)(=O)c2cccs2)cc1` it was -2.28%; in that of `COc1ccc(Oc2c(Cl)cnn(-c3ccccc3)c2=O)cc1`, 89.7% (active); in that of `O=C(Nc1cccc2c1N(C(=O)c1ccco1)CCC2)c1ccco1`, -4.17%.
In the case of `O=C(COC(=O)/C=C/c1ccc(OC(F)F)cc1)NC1CCCCC1` it was -8.42%.
`CNC(=O)/C(=C\C=C\c1ccccc1)NC(=O)c1ccc([N+](=O)[O-])cc1`: the inhibition (viability loss, TRAIL sensitization) was -5.87%.
In the case of `COc1ccc(C2CC(c3ccccc3)=NN2C(=O)CSc2nccc(=O)[nH]2)cc1` (stereo unspecified) it was 25.2%.
For the compound `COc1ccc(OC)c(-n2nnnc2SCC(=O)Nc2cc(C)ccc2OC)c1`, the inhibition (viability loss, TRAIL sensitization) was -4.79%.
In the case of `CC(C)NC(=O)N1CCN(c2ccncc2S(=O)(=O)N2CCCCC2)CC1`, the inhibition (viability loss, TRAIL sensitization) is -3.19%.
As for `O=C(Oc1ccc(-c2nc(-c3ccccn3)no2)cc1)c1ccccc1`, the figure is 72% (active); as for `COc1cc(OC)cc(-c2nc(=S)n3ccsc3n2)c1`, -7%.
As for `CCCN1C(=O)C(NC(C)=O)c2cc(OC)ccc21` (stereo unspecified), the figure is -4.35%.
With `COc1ccccc1-n1nnnc1S(=O)(=O)Cc1ccc(Cl)cc1`, the inhibition (viability loss, TRAIL sensitization) was 9%.
For the compound `CCOC(=O)C1=C(C)OC(N)=C(C#N)C1c1cncc(-c2ccc(F)cc2)c1` (stereo unspecified), the inhibition (viability loss, TRAIL sensitization) is -2.49%.
`COCCn1c(SCC(=O)c2[nH]c(C)c(C(C)=O)c2C)nc2ccccc2c1=O`: the inhibition (viability loss, TRAIL sensitization) was -10%.
Regarding `Cc1cc(C)cc(NC(=O)NCc2ccccn2)c1`, the inhibition (viability loss, TRAIL sensitization) is 7.88%.
As to `Cc1cc(NC(=O)CCC(=O)N(Cc2ccccc2)C(C(=O)NC2CCCC2)c2ccc(C)o2)no1` (stereo unspecified), the inhibition (viability loss, TRAIL sensitization) is -0.804%.
In the case of `COc1ccc(C(C(=O)NC2CCCCC2)N(C(=O)c2snc(C(N)=O)c2N)c2ccccc2OC)cc1` (stereo unspecified) it was 1.04%.
As for `O=C(Nc1c(Br)cc2c(c1Br)Cc1ccccc1-2)C(F)(F)F`, the figure is 2.23%.
In the case of `Nc1nc(NC(=O)/C=C/c2ccccc2)nn1-c1ccccc1` it was 15%.
On to `CCOc1ccc(C(C)=O)cc1COC(=O)CNC(=O)c1cccs1`, for which the inhibition (viability loss, TRAIL sensitization) is -4.84%.
As for `CSc1ncccc1C(=O)Nc1nc2ccc(F)cc2s1`, the figure is 10.7%; as for `Cc1nn(-c2ccccc2)nc1C(=O)OCC(=O)N1CCCCC1C` (stereo unspecified), 10.3%; as for `S=c1[nH]nc(/C=C/c2ccccc2)o1`, 0.666%.
